Shiga toxin inh: A qHTS for Small Molecule Inhibitors of Shiga Toxin; Vero cells, Shiga toxin protein synthesis inhibition reporter; inhibition, % at 38.7 µM; 290,000 compounds, 9.2% hits; in the data active means inhibition mostly above about 28%, no sharp cut-off; inactive means mostly below about 43%
Cycloheximide cs: Cycloheximide Counterscreen for Small Molecule Inhibitors of Shiga Toxin; cell reporter, cycloheximide protein synthesis inhibition counterscreen; max response, %; 300,000 compounds, 12% hits; AID 2314, 2010; in the data active means max response mostly above about 13%, no sharp cut-off; inactive means mostly below about 14%; further: read at 38.3 µM for the half of the compounds with a filed dose
Pf growth 48h: Primary qHTS for delayed death inhibitors of the malarial parasite plastid, 48 hour incubation; P. falciparum luciferase growth in erythrocytes, 48 h; Potency, µM (highest dose often 28.7 µM), actives largely listed as inhibitors; 310,000 compounds, 5.9% hits
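In quantitative HTS format, infected erythrocytes bearing luciferase-reporter parasites were treated for a single generation at 37 C. Luminescence after adding detection reagent served as the growth measure.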
Pf growth 96h: Primary qHTS for delayed death inhibitors of the malarial parasite plastid, 96 hour incubation | P. falciparum luciferase reporter growth, 96 h | Potency, µM (highest dose often 28.7 µM), hits mostly inhibitors | 320,000 compounds, 6.9% hits
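Readout is luminescence from an integrated firefly luciferase in P. falciparum. Red cells, 2% hematocrit and 0.05% parasitemia final, were cultured with compound through two parasite generations (96 hours) at 37 C, 5% CO2.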
HCV inh: qHTS Assay for Inhibitors of Hepatitis C Virus (HCV) | Potency, µM (series often up to 41.8 µM), usual class: inhibitors | 340,000 compounds, 3.4% hits | Huh7.5.1 HCVcc-Cre infection, luciferase reporter, 44 h | AID 651820, 2012
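Compounds are dispensed onto cells plated 4 h earlier at 1,000 per well, with HCVcc-Cre virus (about 0.5 moi) added next. Following 44 h of culture, luminescent signal is measured for 15 sec after 15 min with substrate at room temperature.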
AMA1-RON2 inh: qHTS for Inhibitors of AMA1-RON; Towards Development of Antimalarial Drug Lead: Primary Screen | AlphaScreen AMA1-biotinylated RON2 peptide binding | Plasmodium falciparum AMA1 (3D7) - RON2 peptide interaction | 360,000 compounds, 0.2% hits | AID 720542, 2013 | Potency, µM (doses to about 58.2 µM), hits mostly inhibitors; further: nearly all actives have a fitted effect of over 45% in size
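AMA1 (3D7) with his tag at 25 nM final met compounds first, then biotinylated RON2 peptide at 25 nM; detection used donor plus acceptor beads, 10 µg/mL apiece, read by AlphaScreen after 30 min at room temperature.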
Of the large screens only hits and unclear results are named; the others gave an inactive call. Most compounds without a hit are left out; they make up all but 21% or so of the library. Unless noted, the call rests on the fitted dose curve; in most records, active means well fitted curve in the direction sought with a large enough effect; inconclusive means small, poorly fitted or top-dose-only effect, or another doubt; inactive means no such curve, though single readings can be large; an effect the other way counts as inactive or inconclusive.

Nc1nnc(CC(=O)N/N=C/c2ccc(-c3ccc(F)cc3)o2)s1	none
O=C1N/C(=N\N=C\c2cccs2)SC1Cc1ccc(Cl)cc1 (configuration not stated)	Pf growth 48h inconclusive, Pf growth 96h 0.74µM
CCOC(=O)c1ccc(S(=O)(=O)Nc2cc(S(=O)(=O)Nc3ccc(OC)cc3)ccc2O)cc1	none (no result: Shiga toxin inh, Cycloheximide cs, Pf growth 48h, Pf growth 96h)
COc1ccc(C=NNc2nc3ccccc3s2)cc1	none (no result: Shiga toxin inh, Cycloheximide cs, Pf growth 48h, Pf growth 96h)
S=c1[nH]c(-c2ccccc2)cn1/N=C/c1cccs1	Shiga toxin inh 45, Cycloheximide cs 32, Pf growth 48h inconclusive, Pf growth 96h 12µM
COCCn1c(Sc2nc(C)cs2)nc2c1c(=O)[nH]c(=O)n2C	Pf growth 96h 13.1µM, HCV inh inconclusive
COc1ccc(/C=C\C(=O)c2c(O)ccc3c(C)cc(=O)oc23)cc1OC	Pf growth 48h 9.3µM, HCV inh 10µM (no result: Pf growth 96h)
C#CCOCCOCCOCCNc1nc(N2CCN(C(=O)CCCCCCCCCCNC(=O)[C@H](CCCCN)n3cc(CCO)nn3)CC2)nc(N2CCN(C(=O)CCCCCCCCCCNC(=O)[C@H](CCCN=C(N)N)n3cc(C[C@@H](C)CC)nn3)CC2)n1	Pf growth 48h 11.7µM, Pf growth 96h 4.65µM, HCV inh inconclusive, AMA1-RON2 inh inconclusive (no result: Shiga toxin inh, Cycloheximide cs)
O=c1[nH]ncc2c3ccccc3n(Cc3cccc(Cl)c3)c12	Pf growth 48h inconclusive, HCV inh inconclusive
O=C(NCCc1cccc(C(F)(F)F)c1)C1CCC(=O)N(CCc2cccc(F)c2)C1 (configuration not stated)	none
O=C(CCS(=O)(=O)c1ccccc1)N1CCN(c2ccc(F)cc2)CC1	Shiga toxin inh 70.5, Cycloheximide cs 52.2, Pf growth 96h inconclusive
NC(=O)NCCC1=CCCCC1	none (no result: Pf growth 48h)
O=C(c1ccc2c(c1)N(Cc1ccccc1)CCS2)N1CCOCC1	none
Cc1ccc(N(C(=O)Cn2nnc(-c3ccc(C)o3)n2)C(C(=O)NC2CCCC2)c2ccncc2)cc1 (configuration not stated)	Pf growth 96h 10µM
CC1=C(C(=O)Nc2ccccc2C)C(c2ccc(C)o2)n2c(s/c(=C/c3ccccc3)c2=O)=N1 (configuration not stated)	Pf growth 48h 2.9µM, HCV inh inconclusive (no result: Pf growth 96h)
CCc1ccc(CNC(=O)C2CCN(S(=O)(=O)N3CCCCC3)CC2)cc1	none (no result: Shiga toxin inh, Cycloheximide cs, Pf growth 48h, Pf growth 96h, HCV inh)
Cc1ccc(Cl)cc1N1CCN(CCN)CC1	Pf growth 48h inconclusive, Pf growth 96h inconclusive, HCV inh 10µM
O=C(CSc1nc(-c2ccc(F)cc2)nc2c1Cc1ccccc1O2)Nc1cccc(C(=O)O)c1	Pf growth 96h inconclusive
COc1ccc(N(C)C(=O)c2ccc(NC(=O)CCS(=O)(=O)c3cccs3)cc2)cc1	Pf growth 96h inconclusive
O=C(Nc1ccc(C(=O)Oc2ccccc2)c(O)c1)c1ccco1	Shiga toxin inh 131, Cycloheximide cs 55 (no result: Pf growth 96h)
C/C(=N\NC(N)=S)c1ccccc1	Pf growth 96h inconclusive
O=C(C1CCC1)N1CCC(c2nc3c(nnn3Cc3c(F)cccc3Cl)c(=O)[nH]2)CC1	Pf growth 48h 13µM
C#CCN(C[C@@H]1[C@@H](OC(=O)NCc2ccccc2)[C@@H](OC(=O)NCc2ccccc2)CN(C(=O)OC(C)C)N1C(=O)OC(C)C)S(=O)(=O)c1ccc(C)cc1	none (no result: Shiga toxin inh, Cycloheximide cs, Pf growth 48h, Pf growth 96h, HCV inh)
COc1ccc(Cl)cc1NC(=O)Nc1cc(C)on1	Shiga toxin inh 60.9, Cycloheximide cs 36.3, Pf growth 96h inconclusive, HCV inh inconclusive
CCc1nc2c(OCC(=O)C(C)(C)C)cccn2c1N(C=O)Cc1ccccc1	none (no result: Shiga toxin inh, Cycloheximide cs, Pf growth 48h, Pf growth 96h, HCV inh)
Cc1ccc2c(c1)C(=O)CCN2	none (no result: Pf growth 48h)
CC(=O)Nc1nnc(SCc2cccc(F)c2)s1	Shiga toxin inh 21

Screening results (PubChem BioAssay)
